From PubChem BioAssay
The sample as a whole holds a higher share of hits than the screen did.
CHX counter = counter-screen for Shiga toxin inhibitors: cycloheximide protein synthesis inhibition. cell reporter, cycloheximide protein synthesis inhibition counterscreen. max response, %. hit rate 12% among 300,000; in the data active means max response mostly above about 13%, no sharp cut-off; inactive means mostly below about 14%; further: read at 38.3 µM for the half of the compounds with a filed dose
Shiga inhibitor = Shiga toxin inhibition; Vero cells, Shiga toxin protein synthesis inhibition reporter; inhibition, % at 38.7 µM; hit rate 9.2% among 290,000; in the data active means inhibition mostly above about 28%, no sharp cut-off; inactive means mostly below about 43%
NS1 inh = influenza NS1 inhibition. Potency, µM (doses to about 46.1 µM). hit rate 0.4% among 270,000. AID 2326; calls by dose curve; further: actives are rising curves; nearly all actives have a fitted effect of over 50% in size
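Growth recovery, yeast-based: influenza A NS1 expressed in S. cerevisiae causes slow growth, and suppressors are detected by OD600. The parent strain without NS1 is used as positive control.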
AmpC no deterg = blocks E. coli AmpC beta-lactamase in detergent-free assay; P00811; AmpC nitrocefin hydrolysis, absorbance 480 nm, 0.0001% Triton; Potency, µM (series often up to 57.1 µM), most hits filed as inhibitors; hit rate 0.52% among 330,000; AID 485341; further: nearly all actives have a fitted effect of over 20% in size
Target sequence (P00811 whole entry, looked up): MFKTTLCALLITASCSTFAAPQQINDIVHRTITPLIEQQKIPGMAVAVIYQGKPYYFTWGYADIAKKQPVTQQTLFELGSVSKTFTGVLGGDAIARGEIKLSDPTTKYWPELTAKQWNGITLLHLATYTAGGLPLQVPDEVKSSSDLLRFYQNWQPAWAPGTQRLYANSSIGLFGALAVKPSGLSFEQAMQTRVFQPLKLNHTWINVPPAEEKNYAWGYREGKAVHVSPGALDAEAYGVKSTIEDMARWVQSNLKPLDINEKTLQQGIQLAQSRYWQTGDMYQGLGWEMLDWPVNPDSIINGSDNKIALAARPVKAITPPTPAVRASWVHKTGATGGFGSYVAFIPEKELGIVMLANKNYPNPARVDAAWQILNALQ
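AmpC (5.3 nM in the dispensed reagent) in 20 mM phosphate pH 7.0 with 0.01% (detergent screen) or 0.0001% Triton X-100 was preincubated with compounds for 15 min at room temperature. Nitrocefin was then added from an 800 uM solution, and hydrolysis was followed at 480 nm.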
AmpC detergent = AmpC beta-lactamase inhibition with detergent present; Potency, µM (highest dose often 114 µM), most hits filed as inhibitors; P00811; AmpC hydrolysis of nitrocefin, absorbance 480 nm, 0.01% Triton; hit rate 0.041% among 370,000; further: nearly all actives have a fitted effect of over 25% in size
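AmpC (5.3 nM in the dispensed reagent) in 20 mM phosphate pH 7.0 with 0.01% (detergent screen) or 0.0001% Triton X-100 was preincubated with compounds for 15 min at room temperature. Nitrocefin was then added from an 800 uM solution, and hydrolysis was followed at 480 nm.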
Hits are given with their value; - = inactive; ? = inconclusive; . = not tested or not shown; + = active, no number; [ ] = remark or other dose. Unless noted, the call rests on the fitted dose curve; in most records, active means well fitted curve in the direction sought with a large enough effect; inconclusive means small, poorly fitted or top-dose-only effect, or another doubt; inactive means no such curve, though single readings can be large; an effect the other way counts as inactive or inconclusive.

SMILES	CHX counter	Shiga inhibitor	NS1 inh	AmpC no deterg	AmpC detergent
CCN(CC)Cc1cc(C(=O)O)c(C)o1	13	53	-	-	-
C/C(Cn1nnc2ccccc21)=N\NC(=O)c1cccc(Br)c1	24	+	-	-	-
O=C(NNC(=O)c1ccc(F)c(S(=O)(=O)N2CCOCC2)c1)c1ccc([N+](=O)[O-])cc1	.	.	.	-	-
CCC(Sc1nnc2c3ccccc3n(C)c2n1)C(=O)Nc1nnc(C(C)C)s1 (stereo not drawn)	.	.	.	.	-
O=c1oc2cc(OCc3c(F)cccc3Cl)ccc2cc1-c1ccccn1	-	-	-	-	-
O=C(NNC(=O)c1ccccc1Br)c1cccs1	25.9	64.9	-	-	-
O=C(CCCOc1ccc(Cl)cc1)NCCc1ccccc1	-	-	-	-	-
Cc1cc([N+](=O)[O-])ccc1NC(=O)C(C)NC1CCCCC1 (stereo not drawn)	-	-	-	-	-
COc1ccc(-c2cn3cc(C)ccc3n2)cc1OC	32.5	55.5	-	-	?
O=C(Nc1csc([N+](=O)[O-])c1)Nc1ccccc1Cl	35.7	53.5	-	-	-
COc1ccc2nc(N3CCN(C(=O)C4COc5ccccc5O4)CC3)sc2c1 (stereo not drawn)	.	.	.	-	-
CCOC(=O)CNC(=S)N1CCn2c(nc3ccccc32)C1	-	-	.	-	?
Cc1cc2nc(/C(C#N)=C/c3ccncc3)[nH]c2cc1C	-	-	-	-[2.29 µM]	-
COc1ccc(COC[C@H](C)[C@H](O[Si](C)(C)C)[C@@H](C)[C@H]2OC(=O)[C@H]2C)cc1	-	-	.	.	.
Cc1cccc(NC(=S)NC(=O)CCc2ccccc2)c1	18	72	-	-	-
CCOc1ccc(NC(=O)C(c2ccccn2)N(C(=O)CCl)c2ccc(OC)cc2)cc1 (stereo not drawn)	55	77	?	-	-
NNC(=O)COc1ccc(F)cc1	-	-	-	-	-
CN(C)S(=O)(=O)c1ccc(-c2csc(N/N=C/c3ccc(O)cc3)n2)cc1	14	-	-	-	-
COCCNC(=S)N1CCC(c2nc(-c3ccc(N(C)C)cc3)no2)CC1	24.1	-	-	-	-
NC(=O)c1ccccc1N/C=C/C(=O)c1ccco1	30	69	-	-	?
O=C(NC(=S)NCCC1=CCCCC1)c1ccccc1Br	27	-	-	?	-
O=C(Nc1ccccc1F)c1ccc([N+](=O)[O-])s1	38	-	.	-	-
COc1cccc(CCc2nnc(CCC(=O)NCCC3CCCCO3)o2)c1 (stereo not drawn)	18	-	-	-	-
COc1ccc(-c2nc(CSCC(=O)N3CCN(c4cccc(C)c4C)CC3)c(C)o2)cc1OC	.	.	.	.	-
CCn1cnc2sc(C(=O)Oc3cccc(C)c3)c(C)c2c1=O	28.7	78.8	.	-	?
SMILES	CHX counter	Shiga inhibitor	NS1 inh	AmpC no deterg	AmpC detergent
COc1ccc2oc(C(=O)Nc3nc(C)cs3)c(C)c2c1	.	.	.	-	-
COc1cccc(OC)c1C(=O)Nc1cccc(C(=O)Nc2cccc(C(=O)O)c2)c1	-	-	-	-	-
COc1ccc(CNC(=O)C2CCN(S(=O)(=O)Cc3ccccc3)CC2)cc1	.	.	.	.	-
COc1ccc(CNC(=O)COC(=O)c2cccn2C)cc1	.	.	.	-	.
Cc1ccc(NC(=O)C/C(N)=N/OC(=O)Nc2ccc(C)c(Cl)c2)cc1	.	.	.	-	-
CC1CCN(CCCOc2ccc(Br)cc2Cl)CC1	21.7	29.3	-	-	?
Fc1ccc(-c2csc(/C=C/c3ccc4c(c3)OCO4)n2)cc1	20	39	-	-	?
CCOC(=O)N1CCC(NC(=O)c2cc(COc3c(C)cccc3C)on2)CC1	14.0	-	-	-	-
COc1cc(C2N=C(c3ccccc3)NO2)cc(Br)c1O (stereo not drawn)	10	-	-	-	-
Cc1cc(-c2nnc3n2CCCCC3)c(C)n1-c1ccccc1	-	91	-	-	?
Cc1ccc(C)c(OCC(=O)N/N=C/c2c(C)nn(-c3ccccc3)c2Cl)c1C	-	-	-	-	-
Cc1cccc(NC(=O)CSc2nc(=O)n(Cc3cccnc3)c3c2CCC3)c1C	.	.	.	.	-
COC(=O)c1ccnc(SCC(=O)c2ccccc2)c1	42.5	79.3	-	-	-
COC(=O)Nc1ccc2c(c1)ncn2C1CCCCC1	23	31	?	-	-
c1ccc(-n2ncc3c(NCCN4CCCCC4)ncnc32)cc1	52	66	-	-	?
O=C(CSc1ccccn1)NCc1ccc2c(c1)OCO2	11.8	-	-	-	-
